Reference: PubChem BioAssay AID463187 (University of Pittsburgh Molecular Library Screening Center, 2010)
About 1,500 (0.68%) of roughly 220,000 compounds were called active.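 How the source made its calls: active means Hck-Nef kinase inhibition above about 50% (limit read from the data); inactive means inhibition below that limit.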 The sample as a whole holds a higher share of actives than the screen did.

target: Tyrosine-protein kinase HCK (Homo sapiens) (UniProt P08631); assay: Hck:Nef complex kinase activity blockers – biochemical, Z-Lyte FRET, 384-well, Hck-YEEI, primary screen (AID 463187); details: Recombinant Hck-YEEI plus Nef, Z-Lyte FRET kinase assay; at 20 µM; active compounds read high;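 further: 0% = DMSO with Hck plus Nef and 100% = Hck alone without Nef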
Sequence (P08631 whole entry, looked up): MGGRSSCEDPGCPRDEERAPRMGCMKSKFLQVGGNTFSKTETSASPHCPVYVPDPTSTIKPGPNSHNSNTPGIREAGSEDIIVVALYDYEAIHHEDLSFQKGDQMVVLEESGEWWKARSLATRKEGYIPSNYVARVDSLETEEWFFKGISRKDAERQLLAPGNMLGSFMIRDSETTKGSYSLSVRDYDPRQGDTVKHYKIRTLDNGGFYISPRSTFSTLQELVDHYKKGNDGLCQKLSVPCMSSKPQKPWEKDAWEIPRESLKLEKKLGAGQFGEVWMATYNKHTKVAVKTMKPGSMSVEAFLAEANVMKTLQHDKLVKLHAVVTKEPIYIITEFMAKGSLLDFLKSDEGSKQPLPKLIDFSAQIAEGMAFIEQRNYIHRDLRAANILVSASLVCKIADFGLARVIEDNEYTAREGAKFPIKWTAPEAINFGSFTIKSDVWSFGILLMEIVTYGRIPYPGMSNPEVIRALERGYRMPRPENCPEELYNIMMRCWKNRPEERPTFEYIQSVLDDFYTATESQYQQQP

inhibition, inactive:
CCOC(=O)c1cc2n(c1N)-c1ccccc1C2=O -1.56%
Cc1cc(NC(=O)CN2C(=O)NC(CCc3ccccc3)C2=O)no1 (stereo not given) -23.9%
Cc1nc2ccccc2n1CC(=O)N/N=C/c1cccnc1 24.3%
COC(=O)C1=C(C)Nc2ncnn2C1c1cccnc1 (stereo not given) 0.821%
Cc1cnc(C(=O)N2CCCC(C(=O)c3ccc(C(F)(F)F)cc3)C2)cn1 (stereo not given) 17.7%
O=S(=O)(Cc1ccccc1)c1nc2ccccc2n1Cc1ccccn1 5.67%
COc1ccc(C(=O)Nc2ccc(S(=O)(=O)Nc3onc(C)c3C)cc2)cc1OC 2.01%
Cc1ccc2nc(-c3ccncc3)cc(C(=O)Nc3ccc4c(c3)OCCO4)c2c1 -4.23%
Cc1ccc2nc(-c3ccccn3)cc(C(=O)Nc3ccc4c(c3)OCO4)c2c1 -2.84%
COc1ccc(N2CCN(c3ccc([N+](=O)[O-])cc3Cl)CC2)cc1 9.48%
CC(C)C[C@H](CO)Nc1nc(N(C)c2cccc(Cl)c2)c2ncn(C(C)C)c2n1 29.9%
COC(=O)C1=CN(C)C=C(C(=O)OC)C1c1ccc(Cl)cc1Cl 9.15%
CCS(=O)(=O)c1ccc2c(c1)N(S(=O)(=O)c1ccccc1)CC(C(=O)O)O2 (stereo not given) 1.06%
Cc1ccc(CCC(=O)Nc2ncc(Cc3cc(Cl)ccc3Cl)s2)o1 6.19%
CCOc1ccc(C2c3[nH]c4ccccc4c3CCN2Cc2cccn2-c2ncccn2)cc1 (stereo not given) 15.4%
CCC(CC)C(=O)Nc1ccc(S(=O)(=O)Nc2nccs2)cc1 15.9%
COc1ccc(C(=O)O/N=C(\N)Cc2ccc(Cl)cc2Cl)cc1OC 3.19%
CC(=O)NC1C(OCc2ccccc2)OC(COC(C)=O)C(OC(C)=O)C1OC(C)=O (stereo not given) 0.438%
COc1cccc2c1OCC(C(=O)NCc1ccc(Cl)cc1Cl)=C2 2.65%
O=C(O)C1C2C=CC(O2)C1C(=O)NCCc1cccc(Cl)c1 (stereo not given) 15.6%
CC(=O)NC(=S)NNC(=O)c1ccc(Br)cc1 -1.36%
C=CCOc1c2ccc(C(=O)N(CC)c3ccc(OC)cc3)cc2nn1C -0.652%
CCC(O)C1CCN(Cc2cn(-c3ccc(OC)cc3)nc2-c2cccc(F)c2)CC1 (stereo not given) -11.2%
Cc1cc(CNC(=O)c2cccc([N+](=O)[O-])c2)c2ccccc2n1 20.7%
CCNC(=S)NNC(=O)c1ccc2ncccc2c1 27.6%
CCCc1cc(=O)oc2c(C)c(O)c(CN3CCCCC3)cc12 31%
COc1ccc2oc(=O)c(C(=O)N3CCCC3)cc2c1 22%
CN(C)CC(C)(C)CNC(=O)c1cc(Br)cc(Br)c1O 21.9%
CCOc1ccccc1Oc1cn[nH]c1-c1ccc(OC)cc1O 26.3%
COc1ccccc1C(=O)Oc1ccc(N2C(=O)CCC2=O)cc1 1.47%
COC(=O)COc1ccc2oc(=O)cc(C)c2c1 1.26%
O=C(NCc1cccs1)c1cc(-c2ccccn2)nc2ccc(Br)cc12 -19.4%
Cc1ccc(-n2ncc3c(=O)n(-c4ccc(C)c(C)c4)c(-c4ccco4)nc32)cc1 -0.384%
C/C=C(\C)C(=O)N1CC2(CC(c3cccc(NC(=O)CCCCC)c3)=NO2)C[C@@H]1C(N)=O (stereo not given in full) 35.8%
O=C(N/N=C/c1ccco1)c1ccc(C(=O)N/N=C/c2ccco2)o1 -0.711%
Cc1cc(-c2csc(N)n2)c(C)n1-c1ccccc1 7.5%
COc1cccc(CNC(=O)CCC2CCCN(C(=O)c3ccoc3C)C2)c1 (stereo not given) 1.1%
CCn1c(=N)c(S(=O)(=O)c2ccc(F)cc2)cc2c(=O)n3ccccc3nc21 11.1%
CCc1ccccc1N1CN(Cc2ccco2)CNC1=S 3.91%
COc1cc(NC(=O)COC(=O)CSc2ccc3ccccc3c2)c(C)cc1[N+](=O)[O-] 2.59%
Cc1nnc(NC(=O)CSc2nc(C3CCCCC3)nc3ccccc23)s1 -0.612%
Cc1cccc(C)c1NC(=O)C1(C)c2cccc[n+]2CC(=O)N1Cc1cccs1 (stereo not given) 16.8%
CC(=O)c1cccc(NC(=O)c2ccncc2)c1 -1.38%
O=C(NCc1ccco1)c1nn2cccnc2c1Cl 20.7%
Cc1nnc(SCC(=O)NNC(=O)c2ccc(Cl)cc2)n1CC1CCCO1 (stereo not given) 22.1%
Clc1ccc(-n2nnnc2CN2CCCCC2)cc1Cl 2.13%
COc1ccc(-c2cc3nc(C)c(CCC(=O)NC(C)CCc4ccco4)c(C)n3n2)c(OC)c1 (stereo not given) -1.24%
C=CCSc1nc(Cc2ccc(Cl)cc2)nc2ccccc12 -0.392%
Cc1c(NC(=O)/C=C/C(=O)O)cccc1[N+](=O)[O-] 0.166%
Cc1cc(C(=O)N/N=C/c2ccc(O)c([N+](=O)[O-])c2)c(C)n1-c1ccc(F)cc1 18.7%
O=[N+]([O-])c1ccc(F)cc1Oc1nc(-c2cccnc2)nc2ccccc12 13.2%
C/C=C/C(=O)Nc1nnc(C(C)C)s1 6.42%
CCOc1cc(C2C(C(=O)OC)=CN(C3CCCC3)C=C2C(=O)OC)cc(Br)c1O 1.91%
Cc1ccc(NC(=S)N2CCCC(c3ccccc3)=N2)cc1 -10%
Cc1cccc2cc(CN(C(=O)c3cccs3)c3ccccc3)c(=O)[nH]c12 3.68%
CNC(=S)Nc1ccc([N+](=O)[O-])cc1 21.3%
COc1cc(OC)cc(C(=O)NCC(=O)OCc2csc(-c3ccccc3)n2)c1 3.87%
CNc1ccc(SC#N)cc1 33.3%
O=C(NNC(=O)c1ccc(Cl)cc1Cl)c1cccs1 22.7%
O=C(NNC(=O)c1cccnc1)Nc1ccccc1 -0.546%
Cc1[nH]nc(-c2ccc(OCc3cnn(-c4ccccc4)c3)cc2O)c1Oc1ccc(Cl)cc1 0.631%
OCCCNc1nccc(-c2cc(Nc3cccc(Cl)c3)ncn2)n1 17.4%
O=C(N/N=C/c1ccc([N+](=O)[O-])o1)c1cccc(S(=O)(=O)N2CCOCC2)c1 18.1%
Cc1ccc(C(=O)CS(C)(=O)=O)cc1 1.08%
COCC(C)NC(=O)COc1nncc2ccccc12 (stereo not given) 21.5%
Cc1cc(=O)[nH]c(S)c1C#N -0.332%
CC(C)n1c(CN2CCN(Cc3ccccc3)CC2)nc2ccccc21 5.34%
COc1ccccc1C(=O)Nn1c(-c2cccs2)nc2ccccc2c1=O 2.4%
CC(C)NC(=O)/C(C#N)=C\c1ccc(N(C)C)c(Br)c1 7.25%
Cc1sc2c(c1C)c(=O)n(-c1ccccc1)c(=O)n2CC(=O)NCC1CCCO1 (stereo not given) -19.9%
CCc1ccc(C(=O)CSc2nnc(C)c(=O)[nH]2)cc1 10.1%
CCOc1cccc(/C=N/N2C(=O)CSC2=S)c1O -22.8%
COc1ccc(C(=O)n2nc(-c3ccc(C)cc3)nc2N)cc1OC -1.4%
Cc1cccn2c(=O)c3cc(C(=O)N4COCC4(C)C)n(C)c3nc12 11.2%
O=C(N/N=C/c1coc2ccccc2c1=O)c1cc2ccccc2o1 49.1%
COc1cccc(C2Nc3cccc4cccc(c34)N2)c1 21.8%

inhibition, active:
COC(=O)c1ccc(OCC(O)CN(CCO)CC(O)Cn2ccc3ccccc32)cc1 (stereo not given) 60.4%
Oc1c(Cl)cc(Cl)c(Cl)c1Cc1c(O)c(Cl)cc(Cl)c1Cl 58.4%
Cc1c(C(=O)Nc2ccccc2Cl)oc2ccc(S(=O)(=O)N3CCC4(CC3)OCCO4)cc12 74.2%
CCCn1c(=NC(C)=O)c(C(=O)OCC)cc2c(=O)n3ccccc3nc21 95.9%
COc1cccc(CNC(=O)CCC2CCCN(Cc3ccc(OC(F)F)cc3)C2)c1 (stereo not given) 52.7%
Cc1cccc(-[n+]2c(-c3cccc(Br)c3)[nH]c3nc4ccccc4nc32)c1 50.4%
Cc1cc(C)c2c(n1)nn1c(N3CCOCC3)cc(C)nc21 58.8%
COc1ccc(C(=O)n2nc(-c3ccc(Cl)cc3)nc2N)cc1OC 81.4%
O=C1Oc2ccccc2C(=O)/C1=C/c1ccccc1O 80.6%
CC(=O)Oc1ccc2c(C)c(CC(C)O)c(=O)oc2c1 (stereo not given) 81.8%
CCN(CC)c1ccc2cc(C(=O)O)c(=O)oc2c1 179%
COC(=O)C1=CN(Cc2ccc(OC)c(OC)c2)C=C(C(=O)OC)C1c1cccs1 79.3%
CN(C)S(=O)(=O)c1cccc(-c2nn(-c3ccccc3)cc2/C=C2\SC(=S)N(CC(=O)O)C2=O)c1 56.2%
Cc1ccc(-c2nc(SCC(=O)Nc3ccccc3OC(F)F)c3c(C)c(C(=O)O)sc3n2)cc1 98.6%
COc1cccc(C(=O)c2cc3ccc(O)cc3oc2=O)c1 63.1%
Cc1ccc(-n2c(=O)c(C#N)cc3c(=O)n4ccccc4nc32)cc1C 73.3%
Cc1cc(C)c2nc(-c3cccnc3)cc(C(=O)Nc3ccc(S(=O)(=O)Nc4onc(C)c4C)cc3)c2c1 62.9%
CN(CC(=O)Nc1cccc(F)c1)CC(=O)Nc1cccc([N+](=O)[O-])c1 64.6%
O=C(NCc1ccccc1)C1CCCN(c2nc3ccsc3c(=O)s2)C1 (stereo not given) 63.7%
